High-throughput results from PubChem BioAssay.
This is a sample that favours compounds with a hit; in the whole collection about 2.8% have one here.
POLH inh: qHTS for Inhibitors of Polymerase Eta; recombinant Pol eta, fluorescent DNA replication assay; AID 588591, 2011; 1.2% of 390,000 active; Potency, µM (titrated, usually from 114 µM), for the others: at the highest dose activity change, negative = inhibition, usual class: inhibitors; note: potency is the fitted concentration of half-maximal effect; % is set by controls: 0 for no effect and ±100 for the full control effect
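Pol eta at 10 nM preincubated with compounds 15 min at room temperature; reaction started with fluorescent substrate (50 nM final) and read kinetically at 0 and 10 min.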
Pol kappa inh: qHTS for Inhibitors of Polymerase Kappa; Potency, µM (titrated, usually from 107 µM), inactives show top-dose activity, negative = inhibition, actives largely listed as inhibitors; purified Pol kappa, fluorescent DNA synthesis assay, 10 min; 0.53% of 400,000 active; note: potency is the fitted concentration of half-maximal effect; % is set by controls: 0 for no effect and ±100 for the full control effect
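Inhibition of 10 nM Pol kappa is measured by a fluorescent read-out at 0 and 10 min following addition of 50 nM substrate (final), with a 15-min room-temperature compound preincubation.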
Pol beta inh: qHTS Assay for Inhibitors of DNA Polymerase Beta | P06746 | Potency, µM (highest dose often 114 µM), for inactives: top-dose activity change, negative = inhibition, most hits filed as inhibitors | Pol beta primer extension/strand displacement, fluorescence kinetic | 1.3% of 340,000 active; note: potency is the fitted concentration of half-maximal effect; % is set by controls: 0 for no effect and ±100 for the full control effect
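10 nM enzyme + cpd, 15 min RT; start with substrate 50 nM final; read 0 min and after 10 min RT. Corrected, normalized data; 4-parameter Hill curve fit.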
POLI inh: qHTS for Inhibitors of Polymerase Iota. DNA polymerase iota (Homo sapiens), Q9UNA4. Pol iota fluorescent replication assay, 10 min. Potency, µM (series often up to 115 µM), inactives show top-dose activity, negative = inhibition, most hits filed as inhibitors. 1% of 390,000 active; note: potency is the fitted concentration of half-maximal effect
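Fluorescent replication assay read twice, at 0 min and 10 min after adding 50 nM (final) substrate. Enzyme (10 nM) and compounds were first incubated 15 min at room temperature; enzyme-free buffer wells were negative controls.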
WRN helicase inh: qHTS for Inhibitors of WRN Helicase; WRN helicase unwinding, fluorescent forked duplex, kinetic; 0.46% of 360,000 active; Potency, µM (doses to about 114 µM), without a hit: at the top dose activity change, negative = inhibition, most hits filed as inhibitors; Bifunctional 3'-5' exonuclease/ATP-dependent helicase WRN (Homo sapiens), Q14191; note: potency is the fitted concentration of half-maximal effect; % is set by controls: 0 for no effect and ±100 for the full control effect; nearly all actives have a fitted effect of over 55% in size
Target sequence (Q14191 whole entry, looked up): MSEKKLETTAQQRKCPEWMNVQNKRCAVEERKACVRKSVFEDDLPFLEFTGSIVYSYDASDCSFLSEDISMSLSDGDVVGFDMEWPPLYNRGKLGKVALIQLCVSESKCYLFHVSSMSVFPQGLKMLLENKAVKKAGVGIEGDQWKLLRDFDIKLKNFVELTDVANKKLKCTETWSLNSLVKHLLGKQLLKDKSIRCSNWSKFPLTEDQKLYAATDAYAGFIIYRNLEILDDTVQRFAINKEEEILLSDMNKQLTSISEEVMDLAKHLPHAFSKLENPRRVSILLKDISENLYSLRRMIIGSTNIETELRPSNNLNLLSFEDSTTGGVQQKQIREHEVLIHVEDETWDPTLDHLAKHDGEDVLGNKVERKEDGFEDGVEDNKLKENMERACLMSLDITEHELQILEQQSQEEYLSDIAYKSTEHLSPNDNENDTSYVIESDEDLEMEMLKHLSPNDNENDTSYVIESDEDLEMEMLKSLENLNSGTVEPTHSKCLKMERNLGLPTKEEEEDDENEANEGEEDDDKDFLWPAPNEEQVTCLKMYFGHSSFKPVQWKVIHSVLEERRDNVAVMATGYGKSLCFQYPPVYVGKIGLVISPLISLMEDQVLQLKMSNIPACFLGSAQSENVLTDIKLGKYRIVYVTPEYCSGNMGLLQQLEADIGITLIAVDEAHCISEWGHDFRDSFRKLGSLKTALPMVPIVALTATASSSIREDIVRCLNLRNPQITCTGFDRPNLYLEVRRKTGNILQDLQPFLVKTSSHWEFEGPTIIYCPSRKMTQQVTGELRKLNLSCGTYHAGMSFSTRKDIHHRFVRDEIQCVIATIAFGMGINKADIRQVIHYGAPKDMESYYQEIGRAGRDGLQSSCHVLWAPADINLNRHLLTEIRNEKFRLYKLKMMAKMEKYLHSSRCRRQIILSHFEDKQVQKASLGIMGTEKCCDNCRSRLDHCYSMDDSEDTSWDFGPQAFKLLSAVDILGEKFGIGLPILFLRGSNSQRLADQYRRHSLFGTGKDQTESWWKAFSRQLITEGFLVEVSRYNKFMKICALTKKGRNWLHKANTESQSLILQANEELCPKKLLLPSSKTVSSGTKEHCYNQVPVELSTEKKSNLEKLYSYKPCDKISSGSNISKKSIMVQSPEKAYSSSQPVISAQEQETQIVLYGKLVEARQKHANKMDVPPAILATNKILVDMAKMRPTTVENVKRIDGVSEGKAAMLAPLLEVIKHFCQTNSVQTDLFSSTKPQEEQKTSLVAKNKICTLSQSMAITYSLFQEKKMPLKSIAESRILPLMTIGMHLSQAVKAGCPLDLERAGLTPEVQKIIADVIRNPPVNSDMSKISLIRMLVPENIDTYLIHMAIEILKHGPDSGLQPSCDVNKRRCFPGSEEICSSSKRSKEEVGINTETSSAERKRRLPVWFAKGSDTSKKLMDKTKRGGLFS
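WRN at 20 nM final was preincubated with compound for 15 min at room temperature; reaction started with 100 nM forked duplex oligonucleotide carrying fluorophore and quencher plus 2 mM ATP (final). Unwinding followed kinetically by red fluorescence (ex 525/em 598 nm).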
PI5P4Ka inh: qHTS for Inhibitors of phosphatidylinositol 5-phosphate 4-kinase (PI5P4K) | 1.2% of 330,000 active | AID 652105, 2013 | PI5P4Kalpha enzyme, ADP-Glo luminescence, 60 min; hits give low values | Phosphatidylinositol 5-phosphate 4-kinase type-2 alpha (Homo sapiens), P48426 | max response, %; active = max response of -50% or lower; inconclusive = between -30% and -50%; inactive = -30% or higher; note: value at the top dose of about 77 µM; % is set by controls: 0 for no effect and ±100 for the full control effect
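qHTS, 1536-well: enzyme/substrate mix, compound by pin tool, 5 microM ATP final; RT 60 min; ADP-Glo reagents 1 (45 min) then 2 (30 min); luminescence.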
Active calls of the source: *; ? = inconclusive; nt = no result given; ! = a repeat was not active; [ ] = another dose, or the depositor's remark. Unless noted, calls come from the whole dose curve; as a rule, active = well fitted curve in the direction sought with a large enough effect; inconclusive = small, poorly fitted or top-dose-only effect, or another doubt; inactive = no such curve, though single readings can be large; an effect the other way counts as inactive or inconclusive.

SMILES	POLH inh	Pol kappa inh	Pol beta inh	POLI inh	WRN helicase inh	PI5P4Ka inh
C#CCN1C(C)=C(C(=O)CCO)[C@@H](c2cccc(-n3oo3)c2)C(C(=O)OC)=C1C	nt	-11%[19.4 µM]	nt	nt	nt	nt
O=C1C(=O)C(Cl)=C(Cl)C(Cl)=C1Cl	nt	nt	nt	nt	40µM*	-54*
C[N+]1([O-])[C@@H]2CC(OC(=O)[C@H](CO)c3ccccc3)C[C@H]1[C@@H]1O[C@@H]12 (some centres undefined)	-18%	0%	nt	14%	1%	-59*
CCCCC/C=C\C/C=C\CCCCCCCC(=O)NCCO	nt	6%[19.4 µM]	nt	nt	nt	nt
COc1ccc(N2C(=O)NC(=O)/C(=C\c3ccccc3[N+](=O)[O-])C2=O)cc1	-18%	-13%	0%	109%	?	-8
[S]=[Sb][S][Sb]=[S]	nt	-2%[19.4 µM]	nt	nt	nt	nt
O=C1NC(=O)N(Cc2ccccc2Cl)C(=O)/C1=C/N1CCOCC1	-6%	0%	-19%	10%	-8%	?
CNS(=O)(=O)c1ccc(-c2ccc(C=C3C(=O)NC(=O)NC3=O)o2)cc1	-8%	3%	?	22µM*	?	-20
CC1=CC(=O)c2c(O)cccc2C1=O	nt	10µM*!	nt	nt	nt	nt
C[C@]12C=CC(=O)C=C1CC[C@@H]1[C@@H]2CC[C@@]2(C)[C@H]1CC[C@]2(C)O	nt	1%[60.1 µM]	nt	nt	nt	nt
CCN1C(=O)CC(=O)N(CC)C1=S	-6%	nt	nt	nt	?	-55*
CCN(CC)/[N+]([O-])=N/O	nt	-8%[60.1 µM]	nt	nt	nt	nt
Cc1ccc2scc(N3CCN(C)CC3)c(=O)c2c1	-6%	-12%[60.1 µM]	-4%	-8%	nt	nt
CCC1CN2CCC1CC2C(O)c1ccnc2ccc(OC)cc12 (centres undefined)	nt	-3%[60.1 µM]	nt	nt	nt	nt
O=C(NC1(C(F)(F)F)Oc2ccc(Cl)cc2O1)N1CCC2(CC1)OCCO2 (centres undefined)	-14%	0%	14µM*	13%	-3%	-2
OC[C@H]1O[C@@H](n2cnc3cc(Cl)c(Cl)cc32)[C@H](O)[C@H]1O	nt	10%[60.1 µM]	nt	nt	nt	nt
Oc1cc(O)c2c(c1)OC(c1cc(O)c(O)c(O)c1)C(O)C2 (centres undefined)	nt	4µM*	nt	nt	nt	nt
C=C1C=C(C(F)F)n2ncc(C(=O)NCc3ccccc3F)c2N1	nt	-30%	nt	-7%	nt	nt
C[C@H]1C[C@H](C)C(=O)[C@@H]([C@H](O)CC2CC(=O)NC(=O)C2)C1	nt	-4%[19.4 µM]	nt	nt	nt	nt
O=C1NCN(c2ccccc2)C12CCN(C(c1ccccc1)c1nnnn1C1CCCC1)CC2 (centres undefined)	nt	nt	nt	nt	-5%	9
O=C1NC(=O)C(=Cc2csc3ccccc23)C(=O)N1	8%	-3%	11%	?	-18%	-73*
COP(=O)(OC)C(Nc1ccc([N+](=O)[O-])cc1)c1ccccc1 (centres undefined)	1%	-2%	20%	127%	-12%	-3
O=C1NC(=S)N(c2ccccc2F)C(=O)/C1=C\c1cccs1	-3%	-10%	5%	?	50µM*	-91*
O=C1NC(=O)C(=Cc2coc3ccccc3c2=O)C(=O)N1	-7%	-4%	2%	10%	-2%	-77*
CCn1c(N)c(C(=O)NC)sc1=S	-4%	6%	0%	?	56µM*	-59*
SMILES	POLH inh	Pol kappa inh	Pol beta inh	POLI inh	WRN helicase inh	PI5P4Ka inh
O=c1c2ccccc2nc(CSc2ncnc3nc[nH]c23)n1-c1ccccc1Cl	-2%	-12%	40µM*	-16%	-8%	-21
O=Cc1c(C(=O)O)n(Cc2ccc(Cl)cc2)c2ccccc12	50µM*	-16%	?	?	-19%	-16
CN1C(=O)[C@]23CC4=CC=C[C@H](O)[C@H]4N2C(=O)[C@@]1(CO)SS3	nt	3%[60.1 µM]	nt	nt	nt	nt
COc1ccc(N2C(=O)/C(=C/c3ccc(OC)c(OC)c3)C(=O)NC2=S)cc1	3%	-2%	11%	?	-27%	-54*
C[C@@H](N)[C@@H](O)c1ccc(O)c(O)c1	nt	1µM*	nt	nt	nt	nt
O=[N+]([O-])c1ccc(NCc2ccccc2)c2nonc12	-25%	-26%	1%	32µM*	-1%	-1
COc1cc(/C=C2\C(=O)NC(=O)N(CCc3ccc(F)cc3)C2=O)ccc1O	-1%	-20%	0%	?	?	-78*
CCC(=NCC1CCCO1)c1c(O)n(Cc2ccccc2)c(=O)[nH]c1=O (centres undefined)	-5%	-8%	-11%	5%	-2%	6
CC/C(=N\NC(=O)c1ccccc1)c1c(O)n(Cc2ccccc2)c(=O)[nH]c1=O	-7%	-7%	1%	0%	-15%	-85*
CC(=O)O[C@H]1CCC2C3CCC4=CC(=O)CCC4=C3C=C[C@@]21C (some centres undefined)	-23%	-14%	5%	28µM*	-12%	-6
O=C1NC(=O)N(c2cccc(Br)c2)C(=O)/C1=C/c1ccsc1	-8%	-26%	-23%	?	-33%	-64*
CN[C@@H](Cc1c[nH]c2ccccc12)C(=O)O	nt	-8%[19.4 µM]	nt	nt	nt	nt
NCC[C@H](O)C(=O)N[C@H]1C[C@@H](N)[C@@H](O[C@H]2O[C@@H](CN)[C@@H](O)[C@@H](O)[C@@H]2N)[C@@H](O[C@H]2O[C@@H](CO)[C@@H](O)[C@@H]2O)[C@@H]1O	nt	1%[12 µM]	nt	nt	nt	nt
O=C(CN1C(=O)S/C(=C\C=C\c2ccccc2)C1=O)Nc1ccccc1C(=O)O	35µM*	4%	-7%	?	-25%	-67*
CCOC(=O)COc1ccc(/C=C2\C(=O)NC(=S)N(c3ccc(OC)cc3)C2=O)cc1OC	-9%	7%	-21%	-12%	-4%	-56*
COC[C@H]([C@@H](O)[C@@H](O)C(=O)NCC[C@@H](C)c1nc(/C=C/C[C@H]2OC3(C[C@H](O)[C@H]2C)OC([C@@H](C[C@@H](O)[C@@H](C)[C@@H](O)[C@@H](C)/C=C(C)/C(C)=C/C=C/C(C)=C\C#N)OC)[C@@H](OP(=O)(O)O)C3(C)C)co1)N(C)C (some centres undefined)	nt	8%[19.4 µM]	nt	nt	nt	nt
Cc1cccc(-n2c(/C=C/c3cn(C)c4ccccc34)nc3ccccc3c2=O)c1	-23%	10%	-1%	-18%	nt	nt
Cn1cc(C=C2C(=O)NC(=O)NC2=O)c2ccccc21	?	-3%	1%	?	?	-24
Cc1ccc(N2C(=O)NC(=O)/C(=C\c3cccn3C(C)(C)C)C2=O)cc1	-10%	-2%	-1%	1%	3%	-2
